Screens (PubChem BioAssay)
APP 5UTR inh = APP translation inhibition | inhibition, % at 2 µM | SH-SY5Y APP 5'UTR-luciferase reporter, luminescence | 0.82% of 190,000 active | AID 1285;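 active = inhibition above a set limit, derived from the sample mean plus 3 SD, cut at about 45% in these data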
IEC-6 tox = counter-screen for KLF5 inhibitors: cytotoxicity in IEC-6 cells; IEC-6 cytotoxicity, luminescence viability; inhibition, % at 5 µM; 0.78% of 290,000 active; in the data active = inhibition above about 22%
KLF5 inh = inhibitors of KLF5 expression. DLD-1 KLF5 promoter-luciferase reporter, luminescence. inhibition, % at 5 µM. 0.23% of 290,000 active. AID 1700;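 active = inhibition above a per-plate limit of that plate's mean compound inhibition plus 3 SD, cut at about 60% in these data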;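 note: higher means less KLF5 promoter-driven luciferase light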
Ba/F3 V617F tox = reduce viability of Ba/F3 cells dependent on JAK2V617F; inhibition, % at 5.6 µM; 1.1% of 220,000 active; Ba/F3 EpoR-JAK2V617F viability, ATP luminescence;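 active = inhibition above the campaign mean plus 3 SD over all tested compounds, cut at about 24% in these data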;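 note: cytokine-independent growth of Ba/F3 cells driven by EpoR plus mutant JAK2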
BaF3 tox = reduces parental Ba/F3 cell viability, JAK2V617F counter-screen. CellTiter-Glo ATP luminescence. inhibition, % at 5.6 µM. 1.1% of 220,000 active;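 active = inhibition above a per-campaign cutoff, the mean inhibition of all tested compounds plus 3 SD, cut at about 27% in these data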
BaF3 parental 2 = counter-screen for JAK2V617F inhibitors: parental Ba/F3 viability inhibitors | shares compounds with Ba/F3 V617F tox | CellTiter-Glo luminescence; cells kept alive by added IL-3 | inhibition, % at 5.6 µM | 31% of 580 active;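 active = cell growth inhibition above the hit limit set in the earlier mutant JAK2 cell screen, cut at about 27% in these data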
JAK2V617F conf = Ba/F3 EpoR-JAK2V617F viability loss, confirmation. 66% of 580 active. shares compounds with Ba/F3 V617F tox. CellTiter-Glo luminescence. inhibition, % at 5.6 µM;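 active = mean inhibition above the hit cutoff derived in the earlier primary screen, cut at about 25% in these data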;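 note: higher means lower luminescence from reduced cell ATP and viability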
Each line names hits and unclear results; the compound was inactive in the other large screens (follow-up assays come after a bar, where shown). Only some compounds are listed: those with a hit (about 1.8% of all), similar ones and a draw of the others.

Cc1ccc(S(=O)(=O)NC(=O)Nc2cc(C)no2)cc1	none (no result: APP 5UTR inh, Ba/F3 V617F tox, BaF3 tox)
CCOC(=O)C(C)Oc1cccc2c(=O)n(CC(=O)NCCc3ccccc3)ccc12 (stereo not drawn)	none (no result: APP 5UTR inh)
CCCCc1cc(=O)oc2cc(OC(C)C(=O)NCCN3CCOCC3)c(Cl)cc12 (stereo not drawn)	none (no result: APP 5UTR inh, Ba/F3 V617F tox, BaF3 tox)
c1coc(CNc2nc3ccccc3s2)c1	none (no result: APP 5UTR inh, Ba/F3 V617F tox, BaF3 tox)
O=C(Nn1c(-c2ccc(F)cc2)nc2ccccc2c1=O)c1cccnc1	Ba/F3 V617F tox 66 | BaF3 parental 2 inactive | JAK2V617F conf inactive
O=C(NCc1cccnc1)c1ccc(S(=O)(=O)N2CCCCC2)cc1	none
CCCCOc1ccccc1C1C(C(=O)OC)=CN(CC)C=C1C(=O)OC	Ba/F3 V617F tox 29 | BaF3 parental 2 30 | JAK2V617F conf 35
Oc1ccc(-c2nc3ccc4ccccc4c3c3c2CCC3)cc1O	Ba/F3 V617F tox 63 | BaF3 parental 2 53 | JAK2V617F conf 97
CC(=O)Nc1ccc(CN2CCCN(C)CC2)cc1	none (no result: APP 5UTR inh, Ba/F3 V617F tox, BaF3 tox)
C=CCn1c(CNC(=O)c2ccco2)nnc1SCC(=O)N1c2ccccc2Sc2ccccc21	Ba/F3 V617F tox 71 | BaF3 parental 2 inactive | JAK2V617F conf inactive
COc1cc(OC)c(C2=NOC(C(=O)NCc3cccnc3)C2)cc1Cl (stereo not drawn)	none (no result: APP 5UTR inh, Ba/F3 V617F tox, BaF3 tox)
CC(C)(C)NC(=O)CCN(/N=C/c1ccccc1O)C1=NS(=O)(=O)c2ccccc21	none (no result: APP 5UTR inh, Ba/F3 V617F tox, BaF3 tox)
CCc1nnc(N/N=C/c2ccc(N3CCC(C)CC3)c([N+](=O)[O-])c2)n1N	none
CS(=O)(=O)c1ccc(C(=O)OCc2nnc(-c3ccc(Cl)cc3)o2)cc1[N+](=O)[O-]	none
Cc1cc2ccccn2c1C(=O)c1ccc([N+](=O)[O-])o1	APP 5UTR inh 54.2, Ba/F3 V617F tox 27.2 | BaF3 parental 2 inactive | JAK2V617F conf 42.0
Cc1ccc[n+](C(C)C(=O)c2ccc(-c3ccccc3)cc2)c1 (stereo not drawn)	Ba/F3 V617F tox 58, BaF3 tox 69
O=C(CCl)N(c1ccc(Cl)cc1)c1c[nH]c2ccccc12	Ba/F3 V617F tox 72 | BaF3 parental 2 73 | JAK2V617F conf 99
O=C(/C=C/c1ccc(O)c(O)c1)c1ccc(S(=O)(=O)N2CCCCCC2)cc1	Ba/F3 V617F tox 44.3 | BaF3 parental 2 inactive | JAK2V617F conf 85.2
CCOC(CNC(=O)c1ccc2c(c1)ncn2-c1ccc(F)c(F)c1)OCC	none
O=C(Nc1ccc(NC(=S)NC(=O)C(c2ccccc2)c2ccccc2)cc1)c1ccccc1	Ba/F3 V617F tox 28 | BaF3 parental 2 29 | JAK2V617F conf 64
Cc1ccc(S(=O)(=O)N2CCC(C(=O)N[C@@H](C)C(=O)Nc3ccc4c(c3)OCO4)CC2)cc1	Ba/F3 V617F tox 43 (no result: APP 5UTR inh) | BaF3 parental 2 inactive | JAK2V617F conf inactive
Oc1c(C(Nc2nc3ccccc3s2)c2ccco2)ccc2cccnc12 (stereo not drawn)	APP 5UTR inh 68, Ba/F3 V617F tox 26 | BaF3 parental 2 35 | JAK2V617F conf 89
CCOc1ccc2nc(NCCO)[nH]c2c1	none
COc1ccccc1-c1nnc(NC(=O)c2ccc3c(c2)OCO3)s1	APP 5UTR inh 46
O=C(Nc1cccnc1Cl)c1ccc(S(=O)(=O)N2CCCCCC2)cc1	APP 5UTR inh 90
COCCSc1nnc(NC(=O)C2CC(=O)N(C3CCCC3)C2)s1 (stereo not drawn)	none (no result: APP 5UTR inh, Ba/F3 V617F tox, BaF3 tox)
O=C(NCCN1CCOCC1)NC1(C(F)(F)F)Oc2ccccc2O1	none
O=C(NCc1cnc2ccccn12)C1CCC(=O)N(Cc2ccccc2F)C1 (stereo not drawn)	none (no result: APP 5UTR inh, Ba/F3 V617F tox, BaF3 tox)
COc1ccc(CC(NC(C)=O)C(=O)NC2CCN(c3ncccc3[N+](=O)[O-])CC2)cc1 (stereo not drawn)	none
COc1ccc(CNC(=O)c2ccc(S(=O)(=O)N3CCCC3)cc2)cc1OC	APP 5UTR inh 52
Cc1ccc(NC(=O)c2ccc3nc(N4CCOCC4)sc3c2)c(Cl)c1	none (no result: APP 5UTR inh, Ba/F3 V617F tox, BaF3 tox)
c1ccc(-c2nnc3sc(CN4CCc5ccccc54)cn23)cc1	Ba/F3 V617F tox 35 | BaF3 parental 2 30 | JAK2V617F conf 30
CC(=O)c1c(C)[nH]c(C(=O)NC2CCSc3ccccc32)c1C (stereo not drawn)	none (no result: APP 5UTR inh, Ba/F3 V617F tox, BaF3 tox)
C[N+](C)(CC#Cc1ccccc1)CC(=O)c1ccc(Cl)cc1	none
O=C(Nc1cccc(Cl)c1)Nc1cnccn1	none (no result: APP 5UTR inh, Ba/F3 V617F tox, BaF3 tox)
CC(C(=O)N1CCCC1)N1CCN(c2ccccc2O)CC1 (stereo not drawn)	none
O=C(Nc1ccc(C#Cc2ccccc2)cc1)C1CC1	Ba/F3 V617F tox 38.3 | BaF3 parental 2 inactive | JAK2V617F conf inactive
O=C(NC(NC1CCS(=O)(=O)C1)C(Cl)(Cl)Cl)c1ccc(Br)cc1 (stereo not drawn)	Ba/F3 V617F tox 36 | BaF3 parental 2 inactive | JAK2V617F conf 24
CCCOP(=O)(c1ccc(N(C)C)cc1)C(O)c1ccc(Cl)cc1 (stereo not drawn)	none (no result: APP 5UTR inh, Ba/F3 V617F tox, BaF3 tox)
Cc1ccc(C)c(C(=O)Cn2ncc(Cl)c(Cl)c2=O)c1	none
C/C(=N\NC(=O)c1cccc2ccccc12)c1ccccn1	none (no result: APP 5UTR inh, Ba/F3 V617F tox, BaF3 tox)
CC(=O)c1ccc(Oc2ccc(C(C)=O)cc2)cc1	none
Cc1oc(-c2ccccc2F)nc1CS(=O)(=O)CC(=O)N1CCN(c2ccccc2)CC1	none
COc1ccc(Cl)c(Cn2c(NCc3ccco3)nc3c2c(=O)n(C)c(=O)n3C)c1	Ba/F3 V617F tox 37 | BaF3 parental 2 83 | JAK2V617F conf 62
O=C(CCl)N=c1sccn1Cc1ccc(Cl)cc1Cl	IEC-6 tox 99, Ba/F3 V617F tox 101 | BaF3 parental 2 inactive | JAK2V617F conf 99
O=[N+]([O-])c1cnc(Sc2ccncn2)s1	Ba/F3 V617F tox 73 (no result: APP 5UTR inh) | BaF3 parental 2 29 | JAK2V617F conf 96
CC1CC(C)CN(C(=O)CSc2nc(N)cc(=O)[nH]2)C1 (stereo not drawn)	none
CN(C)CCCN(Cc1ccccc1)C(=S)Nc1ccc(SC(F)F)cc1	Ba/F3 V617F tox 36 | BaF3 parental 2 inactive | JAK2V617F conf 45
Cc1ccc(CC(=O)Nc2ccncc2)cc1	Ba/F3 V617F tox 36, BaF3 tox 42
Cc1ccc(NC(=O)NNC(=O)c2ccc3c(c2)NC(=O)C(C)(C)O3)cc1	none (no result: APP 5UTR inh, Ba/F3 V617F tox, BaF3 tox)
FC(F)Oc1ccc(-n2cc(-c3ccccc3)[n+]3c2CCCCC3)cc1	Ba/F3 V617F tox 65, BaF3 tox 63 (no result: APP 5UTR inh)
CCCN(CCC)C(=O)C1CCN(c2cc(C)nc3c(-c4ccc(OC)c(OC)c4)c(C)nn23)CC1	BaF3 tox 40
Cc1nc2cc(-c3ccccc3)sc2c(=O)n1N	KLF5 inh 65.0, Ba/F3 V617F tox 25.4 | BaF3 parental 2 48.3 | JAK2V617F conf 36.7
CC1CCCN(S(=O)(=O)c2ccc3oc(=O)ccc3c2)C1 (stereo not drawn)	none (no result: APP 5UTR inh, Ba/F3 V617F tox, BaF3 tox)
COc1ccccc1-c1nnc(Sc2nc([N+](=O)[O-])nn2C)o1	Ba/F3 V617F tox 60 (no result: APP 5UTR inh) | BaF3 parental 2 inactive | JAK2V617F conf 87
O=C(O)/C=C\C(=O)Nc1ccccc1C#Cc1ccccc1	none
Cc1ccc(-n2nc3c(c2NC(=O)c2ccc4c(c2)OCO4)CS(=O)(=O)C3)cc1C	none (no result: APP 5UTR inh, Ba/F3 V617F tox, BaF3 tox)
COc1ccc(C2=Nn3c(nnc3C3CCCCC3)SC2)cc1OC	Ba/F3 V617F tox 25 | BaF3 parental 2 inactive | JAK2V617F conf 51
CC(/C=C/c1ccccc1)=N\NC(=O)Cn1cncn1	Ba/F3 V617F tox 31 (no result: APP 5UTR inh) | BaF3 parental 2 inactive | JAK2V617F conf inactive
O=C(NC1CCCc2ccccc21)c1ccccc1 (stereo not drawn)	none
COc1ccc(NC(=O)c2ccccn2)cc1OC	none
Cc1ccc(C(=O)c2c(C)oc3c2C(=O)C(=O)c2ccccc2-3)cc1	Ba/F3 V617F tox 27 | BaF3 parental 2 inactive | JAK2V617F conf 33
